Measurements from PubChem BioAssay.
The source made the active and inactive calls.

Experiments:
[1] = small molecules captured by biotinylated probe aFSTL3 – biochemical, small-molecule microarray, fluorescence 635/667, stem cell growth factor project, primary screen (AID 1064); details: higher = more signal;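 note: measures binding of the biotinylated anti-FSTL3 antibody to printed compounds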
[2] = binders from COS7 lysate, DM2A8 probe, primary screen, torsin A project, cell lysate, small-molecule microarray, fluorescence 635/667 (AID 1065); details: higher = more signal, COS7 lysate expressing mutant human TOR1A
[3] = small molecules captured by biotinylated probe aFGF2 – biochemical, small-molecule microarray, fluorescence 635/667, stem cell growth factor project, primary screen (AID 1067); details: higher = more signal;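 note: measures binding of biotinylated aFGF2 protein to printed compounds on slides; z-score merges feature fluorescence and signal-to-noise across triplicate slides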
[4] = small molecules captured by biotinylated probe aFGF10 – biochemical, small-molecule microarray, fluorescence 635/667, stem cell growth factor project, primary screen (AID 1071); details: higher = more signal;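 note: score merges 667 nm spot intensity and signal to noise from triplicate slides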
[5] = biological target: Neurogenic locus notch homolog protein 2 (Homo sapiens) (UniProt Q04721); assay: small molecules binding Notch2 protein – biochemical, small-molecule microarray, 635 nm fluorescence, stem cell growth factors, primary screen (AID 1073); details: higher = more signal
Sequence of Neurogenic locus notch homolog protein 2 (Homo sapiens) (Q04721 whole entry, looked up, canonical isoform): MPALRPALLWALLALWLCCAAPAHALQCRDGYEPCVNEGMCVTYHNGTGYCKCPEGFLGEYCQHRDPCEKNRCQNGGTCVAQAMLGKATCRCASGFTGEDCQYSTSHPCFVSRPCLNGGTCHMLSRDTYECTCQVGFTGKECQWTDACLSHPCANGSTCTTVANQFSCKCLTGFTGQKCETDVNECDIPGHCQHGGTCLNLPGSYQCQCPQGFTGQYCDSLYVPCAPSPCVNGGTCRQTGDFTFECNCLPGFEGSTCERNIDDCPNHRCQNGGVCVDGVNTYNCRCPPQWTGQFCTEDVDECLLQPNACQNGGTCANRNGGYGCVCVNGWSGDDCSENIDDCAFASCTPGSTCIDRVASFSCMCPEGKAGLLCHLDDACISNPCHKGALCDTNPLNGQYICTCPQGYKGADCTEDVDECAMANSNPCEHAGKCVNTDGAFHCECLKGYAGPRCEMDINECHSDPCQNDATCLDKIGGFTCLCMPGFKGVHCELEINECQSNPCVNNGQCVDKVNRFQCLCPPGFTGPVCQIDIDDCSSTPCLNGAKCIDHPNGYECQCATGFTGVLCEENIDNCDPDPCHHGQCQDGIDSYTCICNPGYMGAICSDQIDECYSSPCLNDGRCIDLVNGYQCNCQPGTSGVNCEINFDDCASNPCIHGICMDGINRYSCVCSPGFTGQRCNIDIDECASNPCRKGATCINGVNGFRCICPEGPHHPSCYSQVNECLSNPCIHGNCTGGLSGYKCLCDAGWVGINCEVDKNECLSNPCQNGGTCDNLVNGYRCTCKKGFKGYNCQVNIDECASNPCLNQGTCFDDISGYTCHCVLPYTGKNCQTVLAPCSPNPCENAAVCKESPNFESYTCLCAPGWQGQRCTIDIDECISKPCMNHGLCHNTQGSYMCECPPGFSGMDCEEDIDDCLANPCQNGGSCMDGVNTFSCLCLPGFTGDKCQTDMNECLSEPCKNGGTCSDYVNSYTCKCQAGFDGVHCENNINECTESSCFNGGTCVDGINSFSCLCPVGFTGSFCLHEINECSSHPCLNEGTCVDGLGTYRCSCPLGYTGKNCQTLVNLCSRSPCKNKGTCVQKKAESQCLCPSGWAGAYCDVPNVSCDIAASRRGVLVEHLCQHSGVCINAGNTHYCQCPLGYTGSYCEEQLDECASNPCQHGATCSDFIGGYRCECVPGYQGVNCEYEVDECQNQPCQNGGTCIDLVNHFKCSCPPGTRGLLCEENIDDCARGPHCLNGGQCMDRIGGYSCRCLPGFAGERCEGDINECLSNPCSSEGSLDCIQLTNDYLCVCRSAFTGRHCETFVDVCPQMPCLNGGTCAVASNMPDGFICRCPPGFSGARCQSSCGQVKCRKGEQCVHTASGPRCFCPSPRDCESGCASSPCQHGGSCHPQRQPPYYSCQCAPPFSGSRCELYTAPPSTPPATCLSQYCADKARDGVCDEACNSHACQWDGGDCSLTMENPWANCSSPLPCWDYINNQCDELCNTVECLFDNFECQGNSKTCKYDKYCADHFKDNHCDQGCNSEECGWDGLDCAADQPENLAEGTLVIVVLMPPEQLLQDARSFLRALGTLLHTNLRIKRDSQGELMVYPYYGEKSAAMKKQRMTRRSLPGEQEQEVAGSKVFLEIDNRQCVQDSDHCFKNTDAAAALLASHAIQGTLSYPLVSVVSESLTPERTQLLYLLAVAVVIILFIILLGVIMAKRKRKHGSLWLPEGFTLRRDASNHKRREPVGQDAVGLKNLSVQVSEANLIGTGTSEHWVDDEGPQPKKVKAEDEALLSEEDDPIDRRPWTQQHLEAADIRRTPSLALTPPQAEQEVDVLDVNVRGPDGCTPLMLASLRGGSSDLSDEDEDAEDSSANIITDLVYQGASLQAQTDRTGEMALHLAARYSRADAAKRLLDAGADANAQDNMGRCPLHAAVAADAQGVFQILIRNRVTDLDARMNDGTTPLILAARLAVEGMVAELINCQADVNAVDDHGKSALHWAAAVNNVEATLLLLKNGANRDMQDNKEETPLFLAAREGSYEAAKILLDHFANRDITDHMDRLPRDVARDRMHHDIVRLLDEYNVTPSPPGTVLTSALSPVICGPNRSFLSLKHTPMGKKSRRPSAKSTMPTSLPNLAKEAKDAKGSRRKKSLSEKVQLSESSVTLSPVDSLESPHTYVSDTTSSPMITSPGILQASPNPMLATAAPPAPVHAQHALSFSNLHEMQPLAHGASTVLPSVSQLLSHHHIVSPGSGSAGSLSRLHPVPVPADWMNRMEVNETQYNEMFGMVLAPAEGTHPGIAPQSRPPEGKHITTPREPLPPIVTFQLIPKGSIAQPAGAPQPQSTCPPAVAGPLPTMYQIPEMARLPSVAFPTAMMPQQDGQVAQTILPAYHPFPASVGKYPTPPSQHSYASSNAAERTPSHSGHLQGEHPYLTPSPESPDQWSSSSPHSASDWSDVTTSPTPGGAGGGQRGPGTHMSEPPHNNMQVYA

[6] = biological target: Pro-neuregulin-1, membrane-bound isoform (Homo sapiens) (UniProt Q02297); assay: small molecules binding neuregulin-1 protein – biochemical, small-molecule microarray, fluorescence 635/667, psychiatric disease protein project, primary screen (AID 1075); details: NRG1 binding, 635 nm fluorescence, higher = more signal;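 note: score combines 667 nm spot fluorescence with signal to noise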
Sequence of Pro-neuregulin-1, membrane-bound isoform (Homo sapiens) (Q02297 whole entry, looked up, the tested form may be a part, canonical isoform): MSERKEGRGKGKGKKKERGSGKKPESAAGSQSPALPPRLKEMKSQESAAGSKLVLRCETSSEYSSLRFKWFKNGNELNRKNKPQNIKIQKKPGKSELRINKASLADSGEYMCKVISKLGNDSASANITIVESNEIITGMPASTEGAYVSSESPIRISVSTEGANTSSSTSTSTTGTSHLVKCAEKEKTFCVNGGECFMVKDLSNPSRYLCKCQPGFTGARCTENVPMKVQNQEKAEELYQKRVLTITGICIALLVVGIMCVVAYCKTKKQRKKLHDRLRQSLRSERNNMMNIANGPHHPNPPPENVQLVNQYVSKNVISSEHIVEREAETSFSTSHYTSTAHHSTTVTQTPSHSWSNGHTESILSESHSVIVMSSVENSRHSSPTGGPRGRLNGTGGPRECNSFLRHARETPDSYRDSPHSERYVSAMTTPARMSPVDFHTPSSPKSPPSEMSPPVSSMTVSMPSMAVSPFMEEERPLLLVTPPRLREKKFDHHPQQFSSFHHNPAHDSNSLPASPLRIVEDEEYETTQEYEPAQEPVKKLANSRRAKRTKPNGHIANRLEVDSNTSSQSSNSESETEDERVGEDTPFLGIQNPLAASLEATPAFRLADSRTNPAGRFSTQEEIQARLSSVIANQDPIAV

[7] = tested on: Neuregulin-1 EGF-like domain; assay: small molecules binding NRG1 EGF domain – biochemical, small-molecule microarray, 635 nm fluorescence, primary screen (AID 1081); details: higher = more signal;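 note: binding of the protein to compounds printed on small-molecule microarray slides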
[8] = FRG1 expression reporter modulators in myotubes – cell-based, C2C12 myotubes, firefly/Renilla luciferase, luminescence, FRG1 inhibition for FSHD, primary screen (AID 1084); details: FRG1 promoter luciferase, higher = more signal, called active from +8 up or from −8 down
[9] = small molecules captured by biotinylated probe aFST – biochemical, small-molecule microarray, fluorescence 635/667, stem cell growth factor project, primary screen (AID 1086); details: higher = more signal;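 note: score merges 667 nm fluorescence with signal-to-noise of each printed compound spot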
[10] = binders of probe aHhip on microarray, primary screen, stem cell growth factor project, biochemical, small-molecule microarray, fluorescence 635/667 (AID 1087); details: higher = more signal;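 note: score merges spot fluorescence at 667nm with spot signal to noise ratio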

Structure (SMILES)	composite z-score [1]	composite z-score [2]	composite z-score [3]	composite z-score [4]	composite z-score [5]	composite z-score [6]	composite z-score [7]	z-score [8]	composite z-score [9]	composite z-score [10]
CN1C(=O)[C@@]2(CCC(=O)OC(C)(C)C)N=C(c3ccc(OCCCO)cc3)O[C@H]2c2ccccc21	-0.195	0.756	-0.0948	0.124	0.244	0.859	1.13	-0.105 (inactive)	0.183	-0.186
CO[C@H]1O[C@H](CO)[C@@H](OC(=O)Nc2ccc3c(c2)OCO3)[C@H](OC(=O)Nc2ccccc2-c2ccccc2)[C@@H]1OC(=O)Nc1ccccc1-c1ccccc1	0.0442	-0.029	-0.0238	1.13	1.57	0.985	1.17	1.36 (inactive)	0.626	0.151
CCOC(=O)CCN1C(=O)[C@H]2[C@H]3[C@H](O)[C@H](O)CC(=NOCc4ccccc4)[C@@H]3CC[C@H]2C1=O	-0.572	0.227	-0.201	0.193	0.93	0.22	0.588	-0.48 (inactive)	0.0033	-0.0645
CC(CCC(=O)OC[C@H]1O[C@H](C#Cc2ccccc2)C=C[C@@H]1Oc1ccc(C)cc1)=NOC[C@@H](O)COCc1ccco1	0.348	-2.21	0.0388	-3.02	-2.5	-0.837	-0.295	-0.948 (inactive)	-1.94	-0.389
CCOC(=O)[C@H](Cc1ccccc1)NC(=O)CCC1CC(OC(=O)NCc2ccc3c(c2)OCO3)CC2(CCCC(COC(=O)NCC(c3ccccc3)c3ccccc3)O2)O1 (stereo not given in full)	-0.655	0.805	-0.151	0.211	0.883	0.716	1.03	1.26 (inactive)	0.359	-0.306
COC(=O)[C@H](C)NC(=O)CCC1CC(OC(=O)NCc2ccc3c(c2)OCO3)CC2(CCCC(COC(=O)NCCOc3ccccc3)O2)O1 (stereo not given in full)	-0.426	0.898	-0.122	0.325	1.06	0.689	1.04	-0.503 (inactive)	0.91	-0.479
CCOC(=O)NN=C1C[C@@H](O)[C@@H](O)[C@@H]2[C@@H]3C(=O)N(CC)C(=O)[C@@H]3CC[C@@H]12	-0.415	0.377	-0.0355	0.72	0.797	-0.008	0.672	0.323 (inactive)	0.713	-0.201
C=CC[C@]1(C(=O)NCc2ccccc2)N=C(c2ccc(OCCCO)cc2)O[C@H]1c1ccccc1	0.674	1.1	-0.0131	-0.439	0.007	1.51	1.26	-0.97 (inactive)	0.991	-0.0645
CC(C)OC(=O)C=C1C[C@@H](c2ccc(C#N)cc2)O[C@@H](c2ccc(C#N)cc2)O1	-0.475	0.334	0.235	1.01	1.68	1.64	1.21	0.0509 (inactive)	1.58	0.233
